Measurements from PubChem BioAssay.
Calls of active or inactive are those of the source.

Experiments:
[1] = binders of probe aFSTL3 on microarray, primary screen, stem cell growth factor project, biochemical, small-molecule microarray, fluorescence 635/667 (AID 1064); conditions: higher = more signal;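 also: measures binding of the biotinylated anti-FSTL3 antibody to printed compounds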
[2] = binders from COS7 lysate, DM2A8 probe, primary screen, torsin A project, cell lysate, small-molecule microarray, fluorescence 635/667 (AID 1065); conditions: higher = more signal, COS7 lysate expressing mutant human TOR1A
[3] = binders of probe aFGF2 on microarray, primary screen, stem cell growth factor project, biochemical, small-molecule microarray, fluorescence 635/667 (AID 1067); conditions: higher = more signal;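 also: measures binding of biotinylated aFGF2 protein to printed compounds on slides; z-score merges feature fluorescence and signal-to-noise across triplicate slides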
[4] = binders of probe aFGF10 on microarray, primary screen, stem cell growth factor project, biochemical, small-molecule microarray, fluorescence 635/667 (AID 1071); conditions: higher = more signal;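 also: score merges 667 nm spot intensity and signal to noise from triplicate slides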
[5] = molecular target: Neurogenic locus notch homolog protein 2 (Homo sapiens) (UniProt Q04721); test: Notch2 binders on small-molecule microarrays, primary screen, biochemical, small-molecule microarray, 635 nm fluorescence, stem cell growth factors (AID 1073); conditions: Notch2 binding, higher = more signal
Neurogenic locus notch homolog protein 2 (Homo sapiens), sequence (Q04721 whole entry, looked up, canonical isoform): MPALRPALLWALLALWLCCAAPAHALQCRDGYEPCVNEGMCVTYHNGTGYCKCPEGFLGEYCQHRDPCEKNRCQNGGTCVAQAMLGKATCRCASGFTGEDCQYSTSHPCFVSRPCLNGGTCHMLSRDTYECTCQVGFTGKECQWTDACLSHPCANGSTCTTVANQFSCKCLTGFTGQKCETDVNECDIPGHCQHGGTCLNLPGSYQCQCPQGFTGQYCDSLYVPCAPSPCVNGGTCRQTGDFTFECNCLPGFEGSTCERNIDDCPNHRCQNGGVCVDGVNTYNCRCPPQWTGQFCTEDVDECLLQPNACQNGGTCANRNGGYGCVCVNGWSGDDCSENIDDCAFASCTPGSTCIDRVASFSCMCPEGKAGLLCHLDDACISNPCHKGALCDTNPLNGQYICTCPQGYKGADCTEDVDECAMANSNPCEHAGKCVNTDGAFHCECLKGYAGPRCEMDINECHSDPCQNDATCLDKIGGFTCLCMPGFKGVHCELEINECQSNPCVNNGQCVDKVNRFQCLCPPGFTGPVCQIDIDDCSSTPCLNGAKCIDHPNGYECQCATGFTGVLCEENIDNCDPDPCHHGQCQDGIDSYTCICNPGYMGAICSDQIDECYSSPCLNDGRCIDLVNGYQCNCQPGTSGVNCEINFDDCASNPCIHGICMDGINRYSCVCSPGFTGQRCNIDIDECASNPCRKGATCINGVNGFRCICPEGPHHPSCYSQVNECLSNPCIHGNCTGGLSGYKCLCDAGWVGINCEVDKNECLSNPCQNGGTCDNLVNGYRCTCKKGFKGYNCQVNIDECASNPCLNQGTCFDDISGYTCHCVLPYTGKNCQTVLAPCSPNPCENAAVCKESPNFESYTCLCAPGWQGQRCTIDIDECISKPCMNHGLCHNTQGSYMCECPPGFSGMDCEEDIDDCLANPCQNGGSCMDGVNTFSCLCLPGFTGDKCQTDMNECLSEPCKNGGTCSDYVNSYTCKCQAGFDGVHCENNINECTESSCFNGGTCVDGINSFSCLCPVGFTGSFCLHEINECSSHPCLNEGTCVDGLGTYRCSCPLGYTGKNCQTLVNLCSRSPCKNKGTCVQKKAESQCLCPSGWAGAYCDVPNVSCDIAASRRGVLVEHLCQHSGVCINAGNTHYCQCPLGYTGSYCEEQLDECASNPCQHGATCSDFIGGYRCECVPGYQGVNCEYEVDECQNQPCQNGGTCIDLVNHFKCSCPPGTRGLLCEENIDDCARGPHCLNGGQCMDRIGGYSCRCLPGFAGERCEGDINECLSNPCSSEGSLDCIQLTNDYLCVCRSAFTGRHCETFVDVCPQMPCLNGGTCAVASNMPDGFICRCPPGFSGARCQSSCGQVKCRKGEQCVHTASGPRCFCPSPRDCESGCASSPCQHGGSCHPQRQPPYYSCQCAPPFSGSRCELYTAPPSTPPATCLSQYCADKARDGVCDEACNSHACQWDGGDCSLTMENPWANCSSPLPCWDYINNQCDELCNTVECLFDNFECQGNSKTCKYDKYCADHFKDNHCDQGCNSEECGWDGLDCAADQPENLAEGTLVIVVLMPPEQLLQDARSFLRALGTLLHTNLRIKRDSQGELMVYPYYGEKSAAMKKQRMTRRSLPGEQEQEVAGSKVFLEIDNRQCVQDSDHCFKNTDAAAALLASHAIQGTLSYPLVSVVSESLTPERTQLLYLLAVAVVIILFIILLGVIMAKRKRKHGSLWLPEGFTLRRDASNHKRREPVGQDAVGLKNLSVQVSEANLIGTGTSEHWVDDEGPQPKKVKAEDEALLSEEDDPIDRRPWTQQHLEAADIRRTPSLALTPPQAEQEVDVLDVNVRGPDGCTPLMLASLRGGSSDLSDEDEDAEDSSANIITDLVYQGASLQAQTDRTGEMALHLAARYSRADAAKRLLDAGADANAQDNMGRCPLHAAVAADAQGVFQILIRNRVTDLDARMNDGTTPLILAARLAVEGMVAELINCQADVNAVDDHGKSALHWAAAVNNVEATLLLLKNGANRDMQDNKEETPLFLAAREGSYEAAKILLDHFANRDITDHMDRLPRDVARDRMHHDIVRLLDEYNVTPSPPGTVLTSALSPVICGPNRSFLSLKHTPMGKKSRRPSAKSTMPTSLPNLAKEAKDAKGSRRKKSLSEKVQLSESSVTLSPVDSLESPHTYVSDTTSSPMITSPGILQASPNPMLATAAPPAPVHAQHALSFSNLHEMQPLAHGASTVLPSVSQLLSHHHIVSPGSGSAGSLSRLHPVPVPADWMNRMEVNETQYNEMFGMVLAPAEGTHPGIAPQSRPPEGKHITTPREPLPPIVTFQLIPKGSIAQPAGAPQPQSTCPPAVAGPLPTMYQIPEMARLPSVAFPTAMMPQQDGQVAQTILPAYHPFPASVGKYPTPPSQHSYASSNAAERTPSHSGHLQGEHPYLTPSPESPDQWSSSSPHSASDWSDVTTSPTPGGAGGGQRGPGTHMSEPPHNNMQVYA

[6] = molecular target: Pro-neuregulin-1, membrane-bound isoform (Homo sapiens) (UniProt Q02297); test: NRG1 binders on small-molecule microarrays, primary screen, psychiatric disease protein project, biochemical, small-molecule microarray, fluorescence 635/667 (AID 1075); conditions: NRG1 binding, 635 nm fluorescence, higher = more signal;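 also: score combines 667 nm spot fluorescence with signal to noise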
Pro-neuregulin-1, membrane-bound isoform (Homo sapiens), sequence (Q02297 whole entry, looked up, the tested form may be a part, canonical isoform): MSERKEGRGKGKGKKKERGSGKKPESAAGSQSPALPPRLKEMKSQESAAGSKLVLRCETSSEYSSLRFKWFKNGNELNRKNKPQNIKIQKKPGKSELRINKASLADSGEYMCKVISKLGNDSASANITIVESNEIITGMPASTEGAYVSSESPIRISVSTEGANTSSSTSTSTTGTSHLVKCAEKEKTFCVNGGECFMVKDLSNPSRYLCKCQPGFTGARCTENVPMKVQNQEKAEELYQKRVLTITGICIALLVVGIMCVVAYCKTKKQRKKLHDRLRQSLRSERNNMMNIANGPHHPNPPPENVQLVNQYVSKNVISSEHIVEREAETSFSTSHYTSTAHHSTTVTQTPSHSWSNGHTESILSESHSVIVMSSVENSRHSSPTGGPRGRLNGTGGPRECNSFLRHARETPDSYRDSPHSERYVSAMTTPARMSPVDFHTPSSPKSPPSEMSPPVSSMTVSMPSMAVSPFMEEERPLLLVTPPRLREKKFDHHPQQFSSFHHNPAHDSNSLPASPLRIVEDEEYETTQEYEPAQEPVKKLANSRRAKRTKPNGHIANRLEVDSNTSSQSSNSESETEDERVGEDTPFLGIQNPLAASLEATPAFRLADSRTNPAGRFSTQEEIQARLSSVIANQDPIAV

[7] = tested on: Neuregulin-1 EGF-like domain; test: binders of neuregulin-1 EGF-like domain, primary screen, biochemical, small-molecule microarray, 635 nm fluorescence (AID 1081); conditions: small-molecule microarray binding, higher = more signal;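 also: binding of the protein to compounds printed on small-molecule microarray slides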
[8] = FRG1 promoter luciferase signal modulators, primary screen, FRG1 inhibition for FSHD, cell-based, C2C12 myotubes, firefly/Renilla luciferase, luminescence (AID 1084); conditions: higher = more signal, called active from +8 up or from −8 down
[9] = binders of probe aFST on microarray, primary screen, stem cell growth factor project, biochemical, small-molecule microarray, fluorescence 635/667 (AID 1086); conditions: higher = more signal;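 also: score merges 667 nm fluorescence with signal-to-noise of each printed compound spot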
[10] = binders of probe aHhip on microarray, primary screen, stem cell growth factor project, biochemical, small-molecule microarray, fluorescence 635/667 (AID 1087); conditions: higher = more signal;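 also: score merges spot fluorescence at 667nm with spot signal to noise ratio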

Structure (SMILES)	composite z-score [1]	composite z-score [2]	composite z-score [3]	composite z-score [4]	composite z-score [5]	composite z-score [6]	composite z-score [7]	z-score [8]	composite z-score [9]	composite z-score [10]
COC(=O)[C@@]1(Cc2ccc(OC)cc2)[C@H]2c3cc(C(=O)N4CCCC4)n(CCc4c[nH]c5ccc(OC)cc45)c3C[C@H]2CN1C(=O)c1ccccc1	1.49	1.14	0.204	0.686	1.74	0.898	1.16	0.49 (inactive)	1.55	-0.161
[N-]=[N+]=Nc1ccccc1C[C@]1(C(=O)O)COC(c2ccc(OCCCO)cc2)=N1	0.326	-1.1	-0.11	0.518	0.194	0.614	1.19	5.78 (inactive)	0.205	0.419
CC(C)[Si]1(C(C)C)OCc2cc(C3CC3)nc(-c3ccc(Oc4ccccc4)cc3)c21	-0.0872	-0.502	-0.207	-0.18	-0.393	-0.65	-0.791	-0.343 (inactive)	-0.15	-0.469
CC1=C2[C@@H](CCc3ccccc3)OB(O)C[C@@H]2[C@@H]2C(=O)N(Cc3ccccc3)C(=O)[C@@H]2C1	-0.575	-0.0096	-0.155	0.0928	0.529	0.0808	1.02	-0.0949 (inactive)	0.0584	-0.0618
CCCCN1CC=CC23O[C@@H]4/C=C\CCCOC(=O)C4[C@H]2C(=O)N(CCO)[C@@H]3C1=O (stereo not given in full)	0.33	-1.37	-0.19	-0.615	-0.913	0.441	1.61	-0.0657 (inactive)	-1	-0.271
COCCOC(=O)N1C(=O)[C@@]2(c3cc(C#CCNC(N)=O)ccc31)[C@H](C(N)=O)[C@H]1C(=O)O[C@H](c3ccccc3)[C@H](c3ccccc3)N1[C@@H]2c1ccccc1OCCO	-0.0102	0.176	-0.0381	0.43	1.23	0.667	0.46	1.94 (inactive)	0.931	0.107
COc1cc2c(cc1O)C=[N+](Cc1sc3ccccc3c1Cl)CC2	0.172	-0.0743	-0.0999	0.1	1.06	-0.102	1.48	0.432 (inactive)	-0.161	0.0178
COc1ccc(CCNC(=O)[C@@]2(Cc3ccccc3I)c3ccccc3C(=O)N(C3CCCCC3)[C@H]2c2ccc(CO)cc2)cc1	-0.0515	-0.256	-0.079	-0.0337	0.281	0.56	0.897	-4.25 (inactive)	0.384	-0.0645
COC(=O)C1=CC(CCCO)=CC(c2ccc(CN3CCCC3)cc2)N(Cc2cccc(OC(F)(F)F)c2)C=C1C(=O)OC (stereo not given)	0.928	-0.185	-0.0361	0.419	1.44	1.79	1.11	-0.616 (inactive)	0.857	-0.0994
COCCOC(=O)N1C(=O)[C@@]2(c3ccccc31)[C@H](C(=O)NC[C@H](O)c1ccccc1)[C@H]1C(=O)O[C@H](c3ccccc3)[C@H](c3ccccc3)N1[C@@H]2c1ccc(O)cc1	-0.19	0.23	0.0017	0.941	1.55	0.57	1.25	-0.677 (inactive)	0.839	0.689
COc1ccc([C@H]2OC[C@@H]3C[C@H](Cc4ccccc4)C(=O)N32)cc1	-0.458	0.7	-0.0376	0.219	0.423	-0.465	0.684	0.18 (inactive)	0.277	0.107
CO[C@H]1O[C@H](CO)[C@@H](OC(=O)CCc2ccccc2)[C@@H]2OC(=O)[C@@H](Cc3ccccc3)C/C=C/C[C@H](Cc3ccccc3)C(=O)O[C@@H]12	-0.0519	0.595	-0.0962	0.242	0.185	0.438	0.756	0.248 (inactive)	0.671	0.0854
COc1cc2c(cc1O)C(c1cccs1)N(Cc1cc3c(cc1Br)OCO3)CC2 (stereo not given)	-0.0508	0.58	0.0797	1.3	1.56	2.08	1.45	0.364 (inactive)	1.23	0.0881
CCOC(=O)C1=C[C@@H](C(C)(C)C)N(S(=O)(=O)c2ccc(C)cc2)[C@H]1c1cccc2ccccc12	0.0905	-0.0282	-0.0724	0.0331	1.08	0.541	0.876	-4.42 (inactive)	0.692	-0.0296
C=C[C@@H](OC)[C@H](OC(=O)Nc1ccc(OC)cc1)c1ccc(O)c(F)c1	-0.122	1.6	-0.142	-0.528	-1.25	0.749	1.15	3.87 (inactive)	-0.39	-0.0994
